Results from PubChem BioAssay AID743467 (Broad Institute, 2014).
The other results are listed elsewhere or left out. Records with an inconclusive call do not appear. Activity calls are given as the source filed them.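 The calls were made as follows: active = compound lowering PGC-1a expression with fitted half-maximal concentration at most twice its top tested dose; inconclusive = flat curve with moderate opposite-direction effect, or poor fit; inactive = the rest.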

assay: hepatocyte PGC-1a gene expression decrease – cell-based, primary mouse hepatocytes, RT-qPCR, cherry-pick, PGC-1a acetylation activator project, dose response (AID 743467); conditions: PGC-1a mRNA qPCR, forskolin, top dose 26 µM, active compounds read high; at 26 µM unless noted;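 also: 0% = neutral control wells median and 100% = positive control wells median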

Row | Structure (SMILES) | max activity (PGC-1a expression decrease)
1 | CCC(C)(C)n1nnnc1C(c1ccccc1OC)N1CCSCC1 (centres undefined) | 74.7% (inactive)
2 | O=S(=O)(NCc1ccccc1Br)c1ccccc1Br | 65.1% (inactive)
3 | COc1ccc(-n2nnnc2CNC(=O)c2ccc3ccccc3c2)cc1 | 86.6% [at 0.0038 µM] (inactive)
4 | O=C(NCc1ccccc1)C(c1ccccc1)N(C(=O)c1csnn1)c1ccc(F)cc1 (centres undefined) | 114% [at 8 µM] (inactive)
5 | CCOC(=O)c1c(NC(=O)CSc2cn(CC)c3ccccc23)sc2c1CCC2 | 60.3% (inactive)
6 | Cc1cc(C(=O)NNS(=O)(=O)c2ccccc2C(F)(F)F)nn1C(C)(C)C | 22.5% [at 0.0012 µM] (inactive)
7 | Cc1ccc(OCC(=O)NCCCNC(=O)c2cccnc2)cc1C | 111% (inactive)
8 | O=C(NCCC1CCCCN1S(=O)(=O)c1cccs1)C(=O)Nc1ccc(F)cc1F (centres undefined) | 63.6% (inactive)
9 | Cc1cc(C)c2c(-n3cccc3)c(C(=O)NNS(=O)(=O)c3ccc(F)cc3)sc2n1 | 82.5% [at 8 µM] (inactive)
10 | CC(C)CCNc1nc(N2CCCC2)c2c(c1C#N)CCN(C)C2 | 56.4% (inactive)
11 | CCOC(=O)c1c(-c2ccc(C)cc2C)csc1NC(=O)CSc1nnnn1C | 87% [at 8 µM] (inactive)
12 | COc1ccc(Nc2nnc(C)c3ccccc23)cc1 | 52.1% (inactive)
13 | CCOc1ccccc1CN1CCN(C2CCC2)CC1CCO (centres undefined) | 28.9% [at 8 µM] (inactive)
14 | CCCCC(=O)Nc1ccc(C(=O)NCCCn2ccnc2)cc1 | 68.4% [at 0.011 µM] (inactive)
